HPGD inh: qHTS Assay for Inhibitors of HPGD (15-Hydroxyprostaglandin Dehydrogenase). 15-hydroxyprostaglandin dehydrogenase [NAD(+)] (Homo sapiens), P15428. Potency, µM, for inactives: at the highest dose activity change, negative = inhibition, hits mostly inhibitors. purified HPGD, NADH fluorescence kinetic, PGE2 substrate. 150,000 tested, 4.3% active; active = well fitted inhibition curve with a large enough effect, not every such curve was filed as active; inconclusive = small, poorly fitted or top-dose-only effect, or another doubt; inactive = no such curve, though single readings can be large or run the other way; also: potency is read from the fitted curve at half-maximal effect; % is scaled to controls: 0 for no effect and ±100 for the full control effect
Target sequence (P15428 whole entry, looked up): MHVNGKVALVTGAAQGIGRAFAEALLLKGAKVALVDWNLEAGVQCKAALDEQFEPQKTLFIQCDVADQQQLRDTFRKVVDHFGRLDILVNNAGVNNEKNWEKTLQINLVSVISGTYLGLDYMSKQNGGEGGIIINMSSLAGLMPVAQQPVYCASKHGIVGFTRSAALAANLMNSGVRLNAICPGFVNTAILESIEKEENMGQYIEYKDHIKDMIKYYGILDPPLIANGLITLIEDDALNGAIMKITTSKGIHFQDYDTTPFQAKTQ
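20 nM HPGD preincubated 15 min at room temperature with compound in 50 mM Tris-HCl pH 8, 0.01% Tween 20. Started with 1 mM NAD+ and 30 uM prostaglandin E2; NADH fluorescence (360/450 nm) read 5 times over 30-s intervals, last minus first.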
HTT aggregate: qHTS Multiplex Assay to Identify Dual Action Probes in a Cell Model of Huntington: Aggregate Formation (GFP); PC12 HttQ103-GFP aggregates, Acumen cytometry, 40 h; Potency, µM (top dose mostly 46.1 µM), inactives show top-dose activity change, negative = inhibition, actives largely listed as inhibitors; 220,000 tested, 1.1% active; AID 1688, 2009; also: potency is read from the fitted curve at half-maximal effect; % is scaled to controls: 0 for no effect and ±100 for the full control effect; nearly all actives have a fitted effect of over 60% in size
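PC12/HTTQ103-GFP, ecdysone-inducible; teb 100 nM; cpd qHTS titration; GFP aggregates read on laser cytometer, Ex 488/Em 500-530 nm.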
HTT ATP protect: qHTS Multiplex Assay to Identify Dual Action Probes in a Cell Model of Huntington: Cytoprotection (ATP). 230,000 tested, 0.14% active. Potency, µM (series often up to 56.4 µM), without a hit: cytoprotection (ATP increase), most hits filed as activators. PC12 HTT-Q103 induced, cytoprotection, ATP luminescence, 40 h. AID 1471, 2008; also: potency is read from the fitted curve at half-maximal effect; % of control where 0% means no effect; nearly all actives have a fitted effect of over 45% in size
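ATP quantification (ATPlite) reports survival of PC12 cells in which tebufenozide, 100 nM final, switches on Htt exon 1 with 103 glutamines linked to GFP; compounds are titrated.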
ALDH1A1 block: qHTS Assay for Inhibitors of Aldehyde Dehydrogenase 1 (ALDH1A1); Aldehyde dehydrogenase 1A1 (Homo sapiens), P00352; Purified ALDH1A1, NADH fluorescence, propionaldehyde substrate; Potency, µM (highest dose often 75.3 µM), for inactives: at the highest dose activity, negative = inhibition, hits mostly inhibitors; 220,000 tested, 7.3% active; active = well fitted inhibition curve with a large enough effect, not every such curve was filed as active; inconclusive = small, poorly fitted or top-dose-only effect, or another doubt; inactive = no such curve, though single readings can be large or run the other way;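 also: potency is read from the fitted curve at half-maximal effect; plate controls were no enzyme wells and a reference inhibitor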
PNC inhibitor: High Content Assay for Compounds that inhibit the Assembly of the Perinucleolar Compartment; AID 2417, 2010; activity change (PNC), negative = inhibition, % at 10 µM; PC3M PTB-GFP, PNC prevalence imaging, 16 h; active compounds read low; 140,000 tested, 3.1% active;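 active = readout at or below -70, meaning at least 70% loss of cells showing the perinucleolar compartment, a nuclear body marking cancer cells; inconclusive = readout between -30 and a set limit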;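 also: plate controls were DMSO wells for no effect and camptothecin positive control wells for full effect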
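PC3M cells stably expressing PTB-GFP, 750–1000 cells/well, treated 16 h at 37 °C with compound (23 nl of library stock), in duplicate. After paraformaldehyde fixation and Hoechst stain, imaged at 20x; PNC prevalence scored by image analysis.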
CBFb-RUNX1 inh: qHTS Assay for Compounds Blocking the Interaction Between CBF-beta and RUNX1 for the Treatment of Acute Myeloid Leukemia; AlphaScreen CBFb-His/RUNX1-biotin binding, biochemical; Potency, µM (top dose mostly 59.8 µM), inactives show at the top dose activity, negative = inhibition, actives largely listed as inhibitors; 230,000 tested, under 10 active; also: % of control where 0% means no effect
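Interaction loss through any mechanism counts as activity. Pre-formed complex of His-CBF-beta and biotin-RUNX1 (30 nM apiece) is incubated with compound 15 min, then with 50 ng nickel and 50 ng streptavidin beads for 90 min before AlphaScreen detection.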
* = called active by the depositor; ? = inconclusive; · = not tested or not shown; [ ] = another dose, or the depositor's remark. Rows were chosen to be rich in hits. Some 11% of all compounds tested hit in one or more screens of this group. Unless noted, calls follow the shape of the dose curve; as a rule, active = well fitted curve in the direction sought with a large enough effect; inconclusive = small, poorly fitted or top-dose-only effect, or another doubt; inactive = no such curve, though single readings can be large; an effect the other way counts as inactive or inconclusive.

SMILES	HPGD inh	HTT aggregate	HTT ATP protect	ALDH1A1 block	PNC inhibitor	CBFb-RUNX1 inh
CCCCC(=O)Nc1sc2c(c1C(=O)OCC)CCC(C=O)=C2Cl	-12%	?	-101%	10µM*	-5	0%
CCN(CC)S(=O)(=O)c1cccc(NC(=O)COc2ncnc3sccc23)c1	·	-17%	-28%	2%	·	-1%
Cc1cc(C)n2nc(SCC(=O)Nc3ccccc3)nc2n1	·	10%	5%	1%	·	1%
COc1ccccc1NC(=O)C1=C(C)Nc2nnnn2C1c1ccccc1OC (configuration not stated)	-6%	14%	0%[0.074 µM]	-6%	12	7%
COc1ccc(C(=O)NCC(=O)OCC(=O)Nc2cc([N+](=O)[O-])ccc2F)cc1	·	0%	-25%	1.6µM*	·	-3%
C/C(=N\Nc1nnc(-c2ccccc2)c(-c2ccccc2)n1)c1cccc([N+](=O)[O-])c1	6.3µM*	-23%	27%	?	6	4%
CCc1ccc(C(=O)N/N=C/c2cccc3ccccc23)nc1	-4%	0%	11%[10 µM]	-2%	6	-15%
O=[N+]([O-])c1cc(/C=N/n2c(-c3cccnc3)n[nH]c2=S)ccc1Cl	4µM*	-3%	-12%[1.9 µM]	2µM*	-12	-8%
C=CCOC(=O)N[C@H](/C(C(=O)OC)=C(\C)NCc1ccccc1)c1ccc(C)cc1	-13%	·	-4%	-2%	·	0%
CCCc1cc2c(n1CCc1ccc(Cl)cc1)C(C)C1CN(C(=O)c3ccccc3)C(C)(C(=O)OC)C21 (configuration not stated)	-14%	·	-3%	-11%	·	-5%
c1cnc(N2CCSCC2)nc1	-3%	-10%	-6%	12%	-91*	4%
CC(C)Oc1ccc(C2c3c(oc4ccccc4c3=O)C(=O)N2CCCN2CCOCC2)cc1 (configuration not stated)	-14%	-14%	-9%	8.9µM*	33	4%
Cc1ccc(NC(=O)COC(=O)C2CC2)c(Br)c1	18µM*	9%	·	7%	-20	1%
CCOc1cc2c(cc1C=O)OC(C)C2 (configuration not stated)	·	-11%	-31%	25µM*	·	-13%
CCCn1c(N)c(Sc2ccc(Cl)cc2)c(=O)n(CCC)c1=O	-5%	5%	14%	4%	-15	-2%
COc1ccccc1C(=O)NCc1ccccc1	11µM*	-4%	19%[10 µM]	12%	-114*	6%
CN(C)CCCSc1ccccc1NC(=O)/C=C\c1ccccc1	-12%	·	?	3%	·	26%[21.7 µM]
Cc1cc(SC#N)cc(C)c1NC(=O)CCl	?	0%	-31%[10 µM]	?	-115*	7%
CC(C)(C)Nc1ncnc2c1cnn2-c1ccccc1	25µM*	-28%	-34%[10 µM]	-2%	?	18%
CCOC(=O)c1ccc(N2C(=O)c3n[nH]c(C)c3C2c2ccc(OC)cc2OC)cc1 (configuration not stated)	-29%	18%	10%[0.074 µM]	-5%	-119*	-11%
O=C(O)CNC(=O)c1nc(-c2ccccc2)n(-c2ccccc2)n1	-7%	22%	9%[10 µM]	?	?	-1%
COc1ccc(C2/C=C\CN(Cc3ccccc3)C(C)C(=O)N2Cc2ccc(F)cc2)cc1 (configuration not stated)	·	·	·	·	·	19%
COc1ccc(-c2nnc(Nc3ccc(OC)c(C(=O)N4CCCCC4)c3)c3ccccc23)cc1	14µM*	11%	-13%[10 µM]	?	-23	-1%
Cc1cnc(CNc2ncncc2-c2ccoc2)cn1	·	·	15%	?	·	·
COc1ccccc1-c1cc(C(F)(F)F)nc(S(=O)(=O)CCCC(=O)NC(C)C)n1	?	-17%[9.22 µM]	-108%	-4%	7	2%
SMILES	HPGD inh	HTT aggregate	HTT ATP protect	ALDH1A1 block	PNC inhibitor	CBFb-RUNX1 inh
Cc1cc(=O)oc2cc(O[C@@H]3O[C@H](C(=O)O)[C@@H](O)[C@H](O)[C@H]3O)ccc12	?	·	-3%[1.9 µM]	?	·	0%[21.7 µM]
O=S(=O)(Nc1ccc(-n2cccc2)cc1)c1ccc(F)cc1	·	-11%	-43%	10µM*	·	1%
O=C(Oc1cncc(Cl)c1)c1ccco1	-2%	22%	32%[10 µM]	5%	-81*	2%
Cc1ccc(S(=O)(=O)NNc2ccccc2)c(C)c1	8.9µM*	-16%	8%[10 µM]	7.1µM*	?	2%
O=C(OCC(=O)N1CCc2ccccc21)C1=COCCO1	-12%	-11%	0%[10 µM]	14µM*	?	1%
COc1ccccc1NS(=O)(=O)c1cccc(C(=O)N/N=C(\C)c2ccc3c(c2)OCCO3)c1	-9%	-13%	20%[0.074 µM]	25µM*	22	-2%
COc1ccc(NC(=O)CSc2nnnn2C)c([N+](=O)[O-])c1	·	6%	-12%	28µM*	·	-1%
COc1ccc(N/C=C/C(=O)C(F)(F)F)cc1	-1%	-1%	-3%[10 µM]	-6%	-23	13%
Cc1ccc2c(c1)c1ccc3c(c1n2C)C(=O)C=CC3=O	·	?	-11%[10 µM]	·	·	-29%
Cc1ccccc1-c1ccc2ncnc(-n3ccnc3)c2c1	·	·	1µM*	?	·	·
CC(C)CCN1CCc2nc(-c3ccccc3)c3c(c2C1)COC(C)C3 (configuration not stated)	·	·	6%[10 µM]	-17%[13.5 µM]	·	6%[13.1 µM]
CC(=O)SC1CC2=CC(=O)CC[C@]2(C)C2CC[C@@]3(C)[C@@H](CC[C@@]34CCC(=O)O4)C12 (some centres not stated)	-3%	·	·	-1%	·	6%
COC(=O)C(C)N(C(=O)c1cccc2ccccc12)c1c(C)cccc1C (configuration not stated)	2%	-21%	4%	5%	43	-3%
CC(=O)c1ccc(NC(=S)Nc2cccc3cnccc23)cc1	·	-9%[9.22 µM]	-63%[10 µM]	·	·	10%
CC(C)Cn1c2c(c(O)c(C(=O)Nc3nccs3)c1=O)CCCC2	-5%	?	4%	14µM*	15	2%
OCC1(Cc2ccccc2)CCN(Cc2ccc(C(F)(F)F)cc2)CC1	·	-5%	-21%	3%	·	7%
COc1ccc(-n2nnnc2SC(C)C(N)=O)cc1 (configuration not stated)	-20%	25%	-16%	-7%	2	8%
C/C(=N\NC(=O)c1ccc(N(C)C)cc1)c1ccc(C)cc1C	-16%	4%	·	-12%	?	-2%
C[N@@+]1(Cc2ccc(Cl)c(Cl)c2)CCC[C@@H]1c1ccc[n+](Cc2ccc(Cl)c(Cl)c2)c1	-7%	·	-5%[10 µM]	11%[13.5 µM]	·	·

Screening data as filed in PubChem.
